{
  "source": "the supplement of paper PMC13380429",
  "data": [
    {"test_system": "Vero E6 infected with SARS-CoV-2", "test": "SARS-CoV-2 infection rate relative to infected DMSO; higher = more infection, active = 60 or less", "conditions": "24 h", "values": [
      {"smiles": "C[C@H]1COC2=C1C(=O)C(=O)c1c2ccc2c1CCCC2(C)C", "note": "[cryptotanshinone] (10 µM)", "SARS-CoV-2 infection rate": "100% (inactive)"},
      {"smiles": "CN1CCN(c2cccc3[nH]c(=O)oc23)CC1", "note": "[pardoprunox] (10 µM)", "SARS-CoV-2 infection rate": "103% (inactive)"},
      {"smiles": "CC1(C)CCC(C)(C)c2cc(C3(c4ccc5cc(C(=O)O)ccc5c4)SCCS3)ccc21", "note": "(10 µM)", "SARS-CoV-2 infection rate": "98% (inactive)"},
      {"smiles": "FC(F)(F)C(F)(F)C(F)(F)N(C(F)(F)C(F)(F)C(F)(F)F)C(F)(F)C(F)(F)C(F)(F)F", "note": "[perfluamine] (10 µM)", "SARS-CoV-2 infection rate": "92.5% (inactive)"},
      {"smiles": "NC(=O)c1[nH]cnc1O", "note": "(10 µM)", "SARS-CoV-2 infection rate": "107% (inactive)"},
      {"smiles": "CC(CN(C)C)C(C)(O)Cc1ccc(Cl)cc1", "note": "(stereo not given) [clobutinol] (10 µM)", "SARS-CoV-2 infection rate": "109% (inactive)"},
      {"smiles": "CCC[C@@H]1C[C@@H](C(=O)N[C@@H]([C@H]2O[C@H](SC)[C@H](OP(=O)(O)O)[C@@H](O)[C@H]2O)[C@H](C)Cl)N(C)C1", "note": "[Clindamycin phosphate] (10 µM)", "SARS-CoV-2 infection rate": "107% (inactive)"},
      {"smiles": "Cc1nc2c(c(=O)[nH]1)CSCC2", "note": "(10 µM)", "SARS-CoV-2 infection rate": "114% (inactive)"},
      {"smiles": "CCc1nc(N)nc(N)c1-c1ccc(Cl)cc1", "note": "[pyrimethamine] (0.833333 µM)", "SARS-CoV-2 infection rate": "115% (inactive)"},
      {"smiles": "O=C(Nc1ccccc1)OCC(CN1CCCCC1)OC(=O)Nc1ccccc1", "note": "(stereo not given) [diperodon] (10 µM)", "SARS-CoV-2 infection rate": "108% (inactive)"},
      {"smiles": "NC(=O)c1cc([N+](=O)[O-])cc([N+](=O)[O-])c1", "note": "[nitromide] (10 µM)", "SARS-CoV-2 infection rate": "83.5% (inactive)"},
      {"smiles": "O=c1c(O)c(-c2ccc(O)c(O)c2)oc2cc(O)ccc12", "note": "[fisetin] (10 µM)", "SARS-CoV-2 infection rate": "111% (inactive)"},
      {"smiles": "CCCCNc1nc(N)c2[nH]c(=O)n(Cc3ccc(OCCN(C)C)nc3)c2n1", "note": "(10 µM)", "SARS-CoV-2 infection rate": "103% (inactive)"},
      {"smiles": "O=C(c1ccc(Cl)cc1)N(Cc1ccccc1)C1CCCCC1", "note": "(10 µM)", "SARS-CoV-2 infection rate": "103% (inactive)"},
      {"smiles": "CNCCN(C)Cc1c[nH]nc1-c1ccc(O[C@H]2C[C@H](OCCC3CCOCC3)C2)cc1", "note": "(10 µM)", "SARS-CoV-2 infection rate": "108% (inactive)"},
      {"smiles": "CCCc1nn(C)c2c(=O)[nH]c(-c3cc(S(=O)(=O)N4CCN(C)CC4)ccc3OCC)nc12", "note": "[sildenafil] (10 µM)", "SARS-CoV-2 infection rate": "109% (inactive)"},
      {"smiles": "Cc1oc(=O)oc1CN1CCN(c2cc3c(cc2F)c(=O)c(C(=O)O)c2n3C(C)S2)CC1", "note": "(stereo not given) [prulifloxacin] (10 µM)", "SARS-CoV-2 infection rate": "97% (inactive)"},
      {"smiles": "Cc1cccc(C(=O)NCN2CCN(c3ccccc3C#N)CC2)c1", "note": "(10 µM)", "SARS-CoV-2 infection rate": "102% (inactive)"},
      {"smiles": "CNCCc1ccc(O)c(O)c1", "note": "[deoxyepinephrine] (10 µM)", "SARS-CoV-2 infection rate": "106% (inactive)"},
      {"smiles": "COc1cccc(N2CCN(C3=Nc4c(F)cccc4[C@H](CC(=O)O)N3c3cc(C(F)(F)F)ccc3OC)CC2)c1", "note": "[letermovir] (10 µM)", "SARS-CoV-2 infection rate": "109% (inactive)"}
    ]}
  ]
}
